# In the supplement of paper PMC5499739:
# Whole data set: some 16,000 sequences, median “Z-score” near -0.37, cut for the highest 2% near 3.1. The sample as a whole holds a higher share of the highest values than the screen did.
# System: RBM10 RRM1-ZnF-RRM2 (GST-tagged construct)
# Assay: RNAcompete 7-mer binding Z-score; higher = stronger binding preference
# Description: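 RNAcompete: 20 pmol GST-tagged RBM10 RNA-binding constructs were incubated with a designed RNA pool of about 241,000 sequences up to 41 nt (1.5 nmol) on glutathione beads for 30 min at 4 °C and washed. Bound RNAs were identified by microarray hybridisation. Each RNA 7-mer is scored by a one-sided Z-score of its enrichment, computed over probes that contain the 7-mer within longer pool sequences.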
row,Sequence,RNAcompete 7-mer binding Z-score
1,GGGCGAA,2.68
2,CAUCCCU,-0.69
3,CUUAAUC,-0.905
4,UGACACA,-0.315
5,GGGGAUA,3.16
6,UUCCGUC,-0.726
7,AAGGGAU,3.44
8,AUGGGUA,3.71
9,UAAGGGA,3.09
10,UCCUGAC,-0.788
11,AGGUGGU,2.19
12,CGCUUUC,-0.77
13,GGGAACG,3.86
14,AGAGAGG,1.58
15,GUUAGGU,1.89
16,ACAUCCU,-0.839
17,UGGGGCC,0.76
18,AGGAGGG,3.31
19,AGGUGGA,3
20,GCGACGC,-0.253
21,UAGGGGG,3.4
22,AAAGCAA,0.563
23,GCAAGGU,2.17
24,AGAUGGA,2.92

row,Sequence,RNAcompete 7-mer binding Z-score
1,AGGGACG,2.37
2,UGGAUGA,1.82
3,AUUGGGG,3.16
4,GGGUGAG,4.12
5,UUGGUGG,2.09
6,CGGCUGA,-0.0306
7,UAAGGAU,1.55
8,UCUUAUU,-0.803
9,AGGGUCA,1.51
10,UGAGAGG,1.8
11,AGGGGAU,3.41
12,GGGAGGC,3.2
13,AUGACUA,-0.347
14,GAGGUGA,2.6
15,CAUGCAA,-0.289
16,UUGAGGA,1.04
17,GCAAGGG,3.28
18,AAUGGGA,4.69
19,GGAUGGA,3.36
20,UGUGGGG,3.75
21,AGUAAGA,0.541
22,UGAGGUA,1.87
23,GUAGGAG,3.78
24,UCUGGUC,-0.522

row,Sequence,RNAcompete 7-mer binding Z-score
1,CCCCCCA,-0.38
2,CGGUUGG,1.91
3,UAGGGAG,3.15
4,GAUGAGU,1.01
5,GAUUGGG,3.64
6,CCUCCAA,-0.857
7,UUCAAUA,-0.151
8,CUUCUGC,-0.959
9,CGAUGUU,-0.657
10,UGGGUAU,2.2
11,ACUAGAA,-0.187
12,UUUGAGU,-0.213
13,AGUCCAA,-0.464
14,GAAUCUG,-0.632
15,GCAGGAA,2.07
16,AACCCUU,-1.03
17,AAGGGCC,1.53
18,UGCUCCC,-0.821
19,AGCGGGG,3.96
20,GUUAGUG,0.953
21,UGCGACG,0.13
22,AAUGGUC,0.822
23,GACGGCG,0.836
24,AGAGGGC,1.02

row,Sequence,RNAcompete 7-mer binding Z-score
1,GGAAUGG,4.19
2,UAGAAGA,0.348
3,ACCCAGG,-0.173
4,UUCCAGC,-0.715
5,CGAACGC,-0.256
6,GAGUAGG,3.6
7,GGUCAGC,0.716
8,CGCGGGA,1.16
9,UAGGGUA,4.16
10,GCUGGGU,1.78
11,CGAGCGU,0.166
12,UUCCACA,-0.508
13,AGCAGAA,0.701
14,GCACGGU,0.519
15,GGAUUGC,0.88
16,AGGGUUC,0.996
17,ACCUCCG,-0.737
18,AGUCUGU,-0.482
19,AGCAGGA,2.45
20,GUCUAUA,-0.479
21,AACUCGU,-0.861
22,AUGGGGG,3.84
23,AGGUAGC,0.862
24,CGUAUGU,-0.337

row,Sequence,RNAcompete 7-mer binding Z-score
1,UACUCUC,-0.734
2,GAGUGUU,0.432
3,UGUCAGA,-0.402
4,GGGGUUU,2.36
5,ACAGAUU,-0.242
6,GGGUGGA,4.54
7,CUCAACA,-0.704
8,GGUGGCA,2.34
9,UGGAUAA,1.07
10,CAAGGAU,1.42
11,GGAUCAA,1.19
12,CUCGAAG,-0.318
13,CGAAUAA,-0.224
14,UGGUGUG,2.21
15,ACUGCUA,-0.653
16,UCGGGUC,0.512
17,CUAGAUU,-0.661
18,CACUGAG,-0.209
19,GAGGUGU,2.31
20,AGGUUGG,2.71
21,UGGGGCA,3.52
22,UGGCUAU,-0.00148
23,GGGGGCG,2.58
24,GGCGAGC,1.87

row,Sequence,RNAcompete 7-mer binding Z-score
1,GAGAUGG,4
2,GGCGGGU,2.57
3,GAAGGGA,4.75
4,GGGGUAA,3.5
5,ACGGAAC,0.785
6,UAAGGGC,1.51
7,UAUGGGC,1.64
8,AGAGGCA,0.421
9,CGGAGCA,1.02
10,CACAAGA,-0.391
11,AGUGGGA,4.3
12,CGCGAAC,-0.435
13,CGAUUUA,-0.704
14,AAAAGGG,3.58
15,GGUAGGC,2.65
16,GGAUAGG,4.1
17,GGACGGG,4.18
18,AGGGGUG,3.14
19,GCGAGGA,2.06
20,GAGCCCC,-0.581
21,UCAUACA,-0.464
22,GGUGCGA,1.58
23,AUGGAAC,2.02
24,AUAUUAG,0.0313

row,Sequence,RNAcompete 7-mer binding Z-score
1,AAGUUAC,-0.289
2,CGGGUAA,1.81
3,GUGGAAC,1.73
4,CGAUAUC,-0.5
5,GUGGAGG,4.09
6,GUAGGAC,1.86
7,UUUGACG,-0.551
8,AAAGCUC,-0.53
9,AAGGAGU,3.12
10,GGGAAUU,1.91
11,UUGUGGG,2.44
12,GGCGAGG,3.22
13,GUAUGAA,0.355
14,ACAUCAG,-0.191
15,GGGUGUA,3.09
16,AGUUUUG,-0.0707
17,UAUGGGU,2.81
18,AUGGCGU,0.705
19,AACGGGG,3.65
20,UGCGCUU,-0.744
21,CCUUGUC,-0.89
22,GCGGGUU,2.54
23,UGGAUAG,2.3
24,CUGGAGG,1.11

row,Sequence,RNAcompete 7-mer binding Z-score
1,CCGAUCU,-0.938
2,GAGAAGG,4.54
3,GGCAAGG,3.47
4,CGCAUUC,-0.723
5,CAUAAGG,0.548
6,GAAGGCA,2.46
7,AGUAAGU,0.188
8,UUCUUAU,-0.744
9,UGAUAUA,-0.366
10,UGGAGAG,2.12
11,UCGGAAC,0.0532
12,CGGGUGG,3.24
13,CGGGUUG,2.32
14,GGACAGA,1.44
15,UUUGGGG,2.13
16,UCGGCUA,-0.537
17,GGGUGUG,3.51
